The values that follow come from PubChem BioAssay (Tox21).

“And” between values parts separate entries of the source, which are not always exact repeats. Identical values can stand only once. Records with an inconclusive call do not appear. Entries that show only a call come without a potency. The source made the active and inactive calls. Calls follow the shape of the dose curve; as a rule, active = well fitted activation curve with a large enough effect in the signal ratio in the repeat runs (not every such curve was filed as active); inconclusive = weak or mixed curves, or effect the other way; inactive = no such curve, though single readings can be large or run the other way; the % refers to the signal ratio.
Potency is read from the fitted curve at half-maximal effect.

The experiment is described as follows: qHTS assay for small molecule agonists of the antioxidant response element (ARE) signaling pathway (AID 743202). Conditions: HepG2 ARE-bla reporter, beta-lactamase FRET, 16 h; series mostly up to 73.3 µM; activation: at the top concentration. The text has this:
U.S. Tox21 Program National Center for Advancing Translational Sciences [NCATS] NIH Chemical Genomics Center [NCGC] U.S. Environmental Protection Agency [EPA] National Institutes of Environmental Health Sciences [NIEHS] National Toxicology Program [NTP] U.S. Food and Drug Administration [FDA] Tox21 Assay Overview: Oxidative stress has been implicated in the pathogenesis of a variety of diseases ranging from cancer to neurodegeneration. The antioxidant response element (ARE) signaling pathway plays an important role in the amelioration of oxidative stress. The CellSensor ARE-bla HepG2 cell line (Invitrogen) can be used for analyzing the Nrf2/antioxidant response signaling pathway. Nrf2 (NF-E2-related factor 2) and Nrf1 are transcription factors that bind to AREs and activate these genes. The CellSensor ARE-bla Hep G2 cell line contains a beta-lactamase reporter gene under control of the Antioxidant Response Element (ARE) stably integrated into HepG2 cells. The activation of the report gene under culture conditions can be detected by fluorescence intensity. This cell line has been used to screen the Tox21 10K compound library to identify agonists that induce oxidative stress.
Tox21 Assay Protocol Summary: The ARE-bla cells were dispensed at 2,000 cells/5 ul/well in 1536-well black wall/clear bottom plates using a Multidrop dispenser. After the assay plates were incubated at a 37 C/5% CO2 incubator for 5 hours, 23 nL of compounds dissolved in DMSO, positive controls or DMSO only was transferred to the assay plate by a pin tool. The plates were incubated at 37 C for 16 hours. After 1 uL of LiveBLAzer B/G FRET substrate was added using a Flying Reagent Dispenser, the plates were incubated at room temperature for 2 hours, and fluorescence intensity was measured by an Envision plate reader.
With `COC(=O)c1ccccc1C(=O)OC`, the Potency entry is “inactive”.
As to `CC(C)C#N`, the “activation” value is -19.5% (inactive).
Still for that read-out and setting: the result for `Nc1ccc(Oc2ccc(N)cc2)cc1` reads -2.36% (inactive).
Turning to `O=[N+]([O-])c1ccccc1`, the Potency result was “inactive”.
For the molecule `CCC12COCN1COC2`, the “activation” value is -0.477% (inactive).
For the molecule `CCCCCCCCCl`, the Potency result was “inactive”.
Regarding `CC(C)(C)OOC(C)(C)C`, the Potency entry is “inactive”.
`[O-][Cl+2]([O-])O`: the “activation” value is 6.68% (inactive).
On to `O=c1[nH]c(=O)[nH]c(=O)[nH]1`, for which the Potency result was “inactive”.
For the molecule `CN(N=O)c1ccccc1`, the Potency result was “inactive”.
For the molecule `BrCCBr`, the “activation” value was 10.4% (inactive).
Turning to `CCC[N+](=O)[O-]`, the Potency entry is “inactive”.
Same read-out and setting: the same measure for `c1ccc2c(c1)oc1ccccc12`: “inactive”.
For the molecule `CC(NC(C)(C)C)C(=O)c1cccc(Cl)c1` (stereo not given), the “activation” value was -3% (inactive).
With `CN(C)N=O`, the Potency result was “inactive”.
Same read-out and setting: the same measure for `O=NN1CCCCCCC1`: “inactive”.
Regarding `C#CC(C)(C)NC(=O)c1cc(Cl)cc(Cl)c1`, the Potency result was “inactive”.
Take `CCOP(OCC)OCC`: the “activation” value is -2.66% (inactive).
On the same count and under the same terms, the same measure for `CC(=O)C=C(C)C`: -0.96% [at 94.8 µM] (inactive); for `CC(C)NC(=O)N1CC(=O)N(c2cc(Cl)cc(Cl)c2)C1=O`: 13.3% (inactive).
Still for that read-out and setting: the same measure for `Cc1ccc(N)cc1Cl`: -7.61% (inactive); for `Cc1ccc([N+](=O)[O-])cc1C`: -0.6% (inactive).
Regarding `CC(C)N1C(=O)c2ccccc2NS1(=O)=O`, the Potency result was “inactive”.
Still for that read-out and setting: the result for `O=[N+]([O-])c1ccc([As](=O)(O)O)cc1` reads 54.5 µM (active).
Regarding `CC1C=[C-]C=C1.[C-]#[O+].[C-]#[O+].[C-]#[O+].[Mn]`, the “activation” value is 4.7% (inactive).
For `Cc1ccc(N)cc1N`, the Potency result is “inactive”.
On the same count and under the same terms, the result for `CCCCOC(=O)c1ccccc1C(=O)OCCCC` reads “inactive”; that for `CCCN(CCC)c1c([N+](=O)[O-])cc(C(F)(F)F)cc1[N+](=O)[O-]`, “inactive”; that for `OCCN(CCO)CCO`, “inactive”.
As to `ClCc1cccnc1`, the “activation” value is -0.0755% (inactive).
Turning to `Cc1[nH]c(=O)n(C(C)(C)C)c(=O)c1Cl`, the “activation” value was 11% (inactive).
Turning to `COP(N)(=O)SC` (stereo not given), the Potency entry is “inactive”.
Still for that read-out and setting: the result for `Cn1cc(-c2ccccc2)c(=O)c(-c2cccc(C(F)(F)F)c2)c1` reads “inactive”.
Turning to `CCNc1nc(NC(C)C)nc(SC)n1`, the “activation” value was -3.24% (inactive).
Regarding `CC(C)C1(C)N=C(c2nc3ccccc3cc2C(=O)O)NC1=O` (stereo not given), the Potency result is “inactive”.
Consider `CC(C)=C[C@@H]1[C@@H](C(=O)OCc2coc(Cc3ccccc3)c2)C1(C)C`, for which the “activation” value was 2.28% (inactive).
With `C=CC(N)=O`, the “activation” value was 6.71% [at 94.8 µM] (inactive).
Take `CCCCCOC(=O)c1ccccc1C(=O)OCCCCC`: the Potency entry was “inactive”.
On the same count and under the same terms, the same measure for `Clc1ccc(Cl)cc1`: “inactive”.
Still for that read-out and setting: the same measure for `C[C@]12CC[C@H]3[C@@H](CC[C@@]45O[C@@H]4C(O)=C(C#N)C[C@]35C)[C@@H]1CC[C@@H]2O`: 30.6 µM (active) and 23.7 µM (active).
